Screens: PubChem, National Center for Advancing Translational Sciences (NCATS)
DT40 TDP1 no CPT: qHTS for Inhibitors of human tyrosyl-DNA phosphodiesterase 1 (TDP1): qHTS in cells in absence of CPT; DT40 Tdp1-/- hTDP1 cells, no CPT, ATP luminescence, 48 h; hit rate 15% among 420,000; Potency, µM (top dose mostly 46.2 µM), without a hit: at the highest dose activity change, negative = growth inhibition, actives largely listed as inhibitors; note: nearly all actives have a fitted effect of over 55% in size
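Chicken DT40 Tdp1-/- cells complemented with human TDP1, screened without camptothecin (DMSO vehicle only), 400 cells/well. Compounds pin-transferred, cells incubated at 37 °C for at least 48 hr. Growth read as ATP-dependent luminescence (CellTiter-Glo, 30 min at RT).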
KB-3-1 tox: kills parental KB-3-1 adenocarcinoma cells | KB-3-1 viability, CellTiter-Glo ATP luminescence, 72 h | Potency, µM (top dose mostly 46.1 µM), actives largely listed as cytotoxic | hit rate 1.4% among 400,000; note: nearly all actives have a fitted effect of over 60% in size
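Parental KB-3-1 viability, qHTS format: 72 h compound exposure, 37 °C; CellTiter-Glo; media-only wells and DMSO plates as controls; concentration-effect fits on corrected data.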
DT40 TDP1 CPT: DT40-hTDP1 cell growth loss with CPT | chicken DT40 Tdp1-/-;hTDP1 cells + 20 nM CPT, ATP luminescence, 48 h | hit rate 12% among 420,000 | Potency, µM (doses to about 46.2 µM), for the others: at the top dose activity change, negative = growth inhibition, most hits filed as inhibitors; note: nearly all actives have a fitted effect of over 55% in size
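Chicken DT40 Tdp1-/- cells stably complemented with human TDP1 were seeded at 400 cells/well in medium containing 20 nM camptothecin, exposed to pin-transferred compounds, and grown at 37 °C for at least 48 hr. Viability was read as ATP luminescence.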
HT1080 IDH1KD tx: toxicity to HT-1080 IDH1 knockdown cells (counter line) | HT-1080 IDH1 knockdown viability, ATP luminescence, 48 h | Potency, µM (doses to about 46.1 µM), without a hit: at the highest dose activity, negative = toxicity, most hits filed as cytotoxic | hit rate 2% among 360,000;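 note: 0% = DMSO wells and -100% = cell-free medium wells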
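Using the IDH1-knockdown HT-1080 line run in the same batch and compound series as the NT line, viability after 48 h at 37 °C was determined by CellTiter-Glo luminescence and expressed as % activity.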
HT1080-NT tox: kills 2HG-producing HT-1080-NT fibrosarcoma cells | Potency, µM (top dose mostly 46.1 µM), without a hit: top-dose activity, negative = less viability, hits mostly cytotoxic | hit rate 1.6% among 360,000 | HT-1080-NT fibrosarcoma viability, CellTiter-Glo ATP luminescence, 48 h | AID 686970;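 note: NT is the 2HG producing partner of a matched IDH1 knockdown line; 0% = DMSO-treated cells and -100% = media-only wells without cells; nearly all actives have a fitted effect of over 55% in size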
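750 cells/well, RPMI + 5% FBS; 2 h settle, compound pin-transfer, 48 h at 37 degrees C. CellTiter-Glo 10 min RT, luminescence. Normalized to DMSO and media-only wells.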
KB-V1 cytotox: KB-V1 MDR subline cytotoxicity; hit rate 3.4% among 400,000; KB-V1 MDR cells viability, CellTiter-Glo, 72 h; Potency, µM (top dose mostly 46.1 µM), usual class: cytotoxic; note: nearly all actives have a fitted effect of over 60% in size
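Luminescent ATP read-out (CellTiter-Glo, 10 min) measures survival of drug-selected KB-V1 MDR cells after 72 h, 37 degrees C compound exposure. Medium: phenol-red-free DMEM, 10% FBS. Values from fitted concentration-response curves.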
* = called active by the depositor; ! = not confirmed by another sample; [ ] = dose if it differs, or a comment. This is a sample that favours compounds with a hit; in the whole collection about 19% have one here. Calls come from the whole dose curve; as a rule, active = well fitted curve in the direction sought with a large enough effect; inconclusive = small, poorly fitted or top-dose-only effect, or another doubt; inactive = no such curve, though single readings can be large; an effect the other way counts as inactive or inconclusive. Unless noted, % is set by controls: 0 for no effect and ±100 for the full control effect; potency is the fitted concentration of half-maximal effect.

Results for CC(=O)N1N=C(c2ccncc2)CC1c1ccccc1O (centres undefined) ?
DT40 TDP1 no CPT: 0.2%; KB-3-1 tox: inconclusive; DT40 TDP1 CPT: 10.7%; HT1080 IDH1KD tx: 6.0%; HT1080-NT tox: 8.2%; KB-V1 cytotox: inactive

What do the screens show for `CC(C)c1ccc(NC(=O)c2ccc(=O)n(Cc3ccccc3)c2)cc1`?
DT40 TDP1 no CPT: 20.6µM*; KB-3-1 tox: inconclusive; DT40 TDP1 CPT: 16.4µM*; KB-V1 cytotox: inconclusive

Results for CCc1ccc(NC(=O)C(C)OC(=O)CC(NC(C)=O)c2ccccc2)cc1 (centres undefined) ?
DT40 TDP1 no CPT: inconclusive; KB-3-1 tox: inactive; DT40 TDP1 CPT: 4.8%; HT1080 IDH1KD tx: 8.9%; HT1080-NT tox: 1.9%; KB-V1 cytotox: inactive

What do the screens show for `COc1cc(Nc2cccc(-c3ccccc3)n2)cc(OC)c1OC`?
DT40 TDP1 no CPT: inconclusive; KB-3-1 tox: inactive; DT40 TDP1 CPT: 18.4µM*; HT1080 IDH1KD tx: inconclusive; HT1080-NT tox: -27.5%; KB-V1 cytotox: inactive

How did Cn1nnnc1Sc1ncnc2scc(-c3ccc(F)cc3)c12 do in these assays?
DT40 TDP1 no CPT: 6.51µM*; KB-3-1 tox: 8.2µM*!; DT40 TDP1 CPT: 16.4µM*; HT1080 IDH1KD tx: 20.6µM*; HT1080-NT tox: inconclusive; KB-V1 cytotox: inconclusive

What do the screens show for `Cc1nc(CC(=O)Nc2cc(Cl)ccc2C)cs1`?
DT40 TDP1 no CPT: -4.8%; DT40 TDP1 CPT: -0.8%

What do the screens show for `CC1(C)Cc2c(sc3nc(-c4cc5ccccc5o4)n(N)c(=O)c23)CO1`?
DT40 TDP1 no CPT: 20.6µM*; KB-3-1 tox: inactive; DT40 TDP1 CPT: inconclusive; HT1080 IDH1KD tx: 0.1%; HT1080-NT tox: 10.9%; KB-V1 cytotox: inconclusive

What do the screens show for `COc1ccc(C2CC(=O)N(CC(=O)Nc3cccc(C)c3C)c3ccccc3S2)cc1OC` (centres undefined)?
KB-3-1 tox: inactive; KB-V1 cytotox: inconclusive

Results for Cc1ccccc1C(=O)NNc1ccc(-c2csnn2)cc1 ?
DT40 TDP1 no CPT: -17.2%; KB-3-1 tox: inactive; DT40 TDP1 CPT: 3.6%; HT1080 IDH1KD tx: 8.2µM*; HT1080-NT tox: inconclusive; KB-V1 cytotox: inactive

How did COc1ccccc1CNC(=O)CN1C(=O)COc2ccc(S(=O)(=O)Nc3ccccc3)cc21 do in these assays?
DT40 TDP1 no CPT: inconclusive; KB-3-1 tox: inactive; DT40 TDP1 CPT: -6.2%; KB-V1 cytotox: inactive

How did CCCCCCN1C(=O)CC(NC(=O)OCC2c3ccccc3-c3ccccc32)C/C=C\C1C(C)C (centres undefined) do in these assays?
DT40 TDP1 no CPT: 14.6µM*; KB-3-1 tox: inconclusive; DT40 TDP1 CPT: 23.1µM*; HT1080 IDH1KD tx: -18.5%; HT1080-NT tox: -13.8%; KB-V1 cytotox: inconclusive

What do the screens show for `O=C(CSc1ccccn1)N1CCN(c2ncc(C(F)(F)F)cc2Cl)CC1`?
DT40 TDP1 no CPT: 16.4µM*; KB-3-1 tox: inactive; DT40 TDP1 CPT: inconclusive; HT1080 IDH1KD tx: -13.1%; HT1080-NT tox: -14.6%; KB-V1 cytotox: inactive

How did CCOc1ccc(C(=O)NCc2ccncc2)cc1OCC do in these assays?
DT40 TDP1 no CPT: 18.3%; KB-3-1 tox: inactive; DT40 TDP1 CPT: -0.5%; HT1080 IDH1KD tx: 13.9%; HT1080-NT tox: 10.0%; KB-V1 cytotox: inactive

What do the screens show for `CSCCC(NS(=O)(=O)c1ccc2c(c1)oc(=O)n2C)C(=O)NCCc1ccc(C)cc1` (centres undefined)?
DT40 TDP1 no CPT: -9.0%; KB-3-1 tox: inactive; DT40 TDP1 CPT: -7.5%; KB-V1 cytotox: inactive

What do the screens show for `COc1ccc(OCCOC(=O)CNS(=O)(=O)c2ccc(SC)c([N+](=O)[O-])c2)cc1`?
DT40 TDP1 no CPT: -8.0%; KB-3-1 tox: inactive; DT40 TDP1 CPT: -1.9%; HT1080 IDH1KD tx: -10.9%; HT1080-NT tox: -0.2%; KB-V1 cytotox: inconclusive

How did O=C(CSc1nc2c([nH]c3ccccc32)c(=O)n1-c1ccccc1)N1CCCCC1 do in these assays?
DT40 TDP1 no CPT: -4.2%; DT40 TDP1 CPT: 0.2%

Results for O=C(c1ccco1)N1CCN(c2ncnc3sc4c(c23)CCC4)CC1 ?
DT40 TDP1 no CPT: 20µM*; KB-3-1 tox: inactive; DT40 TDP1 CPT: inconclusive; HT1080 IDH1KD tx: inconclusive; HT1080-NT tox: -27.6%; KB-V1 cytotox: inconclusive

How did COc1ccc(C(=O)NCc2nc(-c3cccc(NC(=O)c4ccc(C)s4)c3)oc2C)cc1 do in these assays?
DT40 TDP1 no CPT: 14.6µM*; DT40 TDP1 CPT: -0.2%[9.04 µM]

How did COc1ccc(CCC(=O)NC2CC(=O)N(c3ccc(F)cc3)C2)cc1 (centres undefined) do in these assays?
DT40 TDP1 no CPT: -5.6%; DT40 TDP1 CPT: 2.4%

What do the screens show for `COC(=O)CC1Oc2ccc(C)cc2NC1=O` (centres undefined)?
DT40 TDP1 no CPT: 4.7%; KB-3-1 tox: inactive; DT40 TDP1 CPT: -1.6%; HT1080 IDH1KD tx: 14.6%; HT1080-NT tox: 14.7%; KB-V1 cytotox: inactive

What do the screens show for `COc1cccc(-c2nc(CS(=O)(=O)CC(=O)NCc3cccc(Cl)c3)c(C)o2)c1`?
DT40 TDP1 no CPT: -17.1%; KB-3-1 tox: inactive; DT40 TDP1 CPT: 1.5%; KB-V1 cytotox: inactive

How did COc1ccc(-c2cc(C(F)(F)F)nc(SCC(=O)NC(C)c3ccccc3)n2)cc1 (centres undefined) do in these assays?
DT40 TDP1 no CPT: 14.6µM*; KB-3-1 tox: inactive; DT40 TDP1 CPT: inconclusive; KB-V1 cytotox: inactive

How did Cc1ccn2c(=O)nc(SCC(=O)NC3CCCC3)nc2c1 do in these assays?
DT40 TDP1 no CPT: -13.1%; KB-3-1 tox: inactive; DT40 TDP1 CPT: -27.7%; HT1080 IDH1KD tx: -11.3%; HT1080-NT tox: -9.2%; KB-V1 cytotox: inactive

How did Cc1cc(C)c2cc(C(=O)N3CCC(N4CCCCC4)CC3)[nH]c2c1 do in these assays?
DT40 TDP1 no CPT: -0.9%; KB-3-1 tox: inactive; DT40 TDP1 CPT: -15.9%; HT1080 IDH1KD tx: -29.1%; HT1080-NT tox: -14.5%; KB-V1 cytotox: inactive

Results for O=C(NC(=S)N1CCc2ccccc21)c1ccccc1Br ?
DT40 TDP1 no CPT: 20.6µM*; KB-3-1 tox: inactive; DT40 TDP1 CPT: 18.4µM*; HT1080 IDH1KD tx: -0.4%; HT1080-NT tox: 2.3%; KB-V1 cytotox: inconclusive

How did COc1ccc2nc3oc(C(=O)N(C)c4ccc(Cl)cc4)cc3cc2c1 do in these assays?
DT40 TDP1 no CPT: inconclusive; KB-3-1 tox: inactive; DT40 TDP1 CPT: -22.5%; KB-V1 cytotox: inactive

How did CC1CCCN(c2ccc(C(=O)NCc3ccc4c(c3)OCO4)cc2[N+](=O)[O-])C1 (centres undefined) do in these assays?
DT40 TDP1 no CPT: inconclusive; KB-3-1 tox: inactive; DT40 TDP1 CPT: inconclusive; HT1080 IDH1KD tx: 3.8%; HT1080-NT tox: 6.8%; KB-V1 cytotox: inconclusive

How did CCN(CC)c1ccc(/C=C2\C(=N)N3N=C(CC(=O)N4CCOCC4)SC3=NC2=O)cc1 do in these assays?
DT40 TDP1 no CPT: 0.3%; KB-3-1 tox: inactive; DT40 TDP1 CPT: 10.1%; HT1080 IDH1KD tx: -8.5%; HT1080-NT tox: 17.9%; KB-V1 cytotox: inactive
